What all share (experiment): NCI-60 one-dose screen, 48 h (100 = growth as untreated, 0 = no growth, -100 = all killed)
Holding throughout (conditions): 10 µM unless noted

Test [1] relates to NCI-H23 lung.
Test [2] has as its system NCI-H226 lung.
The test system of test [3] is NCI-H322M lung.
The subject of test [4] is HOP-62 NSCLC.
For test [5], the system named is NCI-H460 lung.
For test [6], the system named is HOP-92 NSCLC.
Test [7] relates to NCI-H522 lung.
The test system of test [8] is A549/ATCC NSCLC.
Test [9] concerns 786-0 renal.
Test [10] concerns COLO 205 colon.
In test [11] the test system is DU-145 prostate.
Test [12] deals with K-562 leukemia.
Test [13] has as its system MALME-3M melanoma.
In test [14] the test system is MDA-MB-231 breast.
Test [15] deals with RXF 393 renal.
In test [16] the test system is SF-268 CNS.
The subject of test [17] is SF-295 CNS.
Test [18] concerns SF-539 CNS.
Test [19] deals with UACC-257 melanoma.
Test [20] has as its system M14 melanoma.

Molecules are shown by their SMILES. Compounds without any hit were thinned out: in the full panel of roughly 83,000, 20% have a hit.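 Negative percent growth values reflect cell death: -40 means 40% of the cells present at the start died, and -100 means all died.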 Unmarked numbers belong to inactive results. Active and inactive are the calls of the source. The calls were made as follows: active = growth percent below 10; inactive = the rest.

Regarding `N#Cc1nc(-c2ccc(Cl)cc2)oc1S(=O)(=O)N1CCN(c2ccc(F)cc2)CC1`, the growth was 88.6% in test [1]; 94.9% in test [2]; 94% in test [3]; 96.4% in test [4]; 104% in test [5]; 99.3% in test [6]. The growth is 65.9% in test [7]; 98.6% in test [8]; 99.5% in test [9]; 102% in test [10]; 97.3% in test [11]; 24.6% in test [12]. The growth in [13] was 92.6%; in test [14] it was 103%; in test [15] it was 109%; in [16], 97.6%; in test [17] it was 101%; in [18], 98.3%. Besides, the growth was 94.5% in [19] and 95% in test [20].
Turning to `N=C(N)c1ccc(-c2ccc(-c3ccc(Cl)c(Cl)c3)s2)nc1`, the growth in [1] is 67.6%; in test [2] it was 86.9%; in test [3], -5.24% (active); in [4], 36.6%; in test [5] it was -61.6% (active); in [6], 77.3%. Moreover, the growth in test [7] is -34.5% (active); in test [8] it was -45.6% (active); in [9], -25.8% (active); in test [10], -40.5% (active); in test [11] it was -76.5% (active); in [12], -23.4% (active). In addition, the growth in test [13] was 60.5%; in [14], -27.1% (active); in test [15] it was 79.5%; in [16], 46.8%; in [17] it was 0.36% (active); in test [18] it was 23.1%. Moreover, the growth is 87.9% in test [19] and 36.1% in test [20].
Consider `CN(c1cc2ncc(=O)[nH]c2cc1NC(N)=NCc1ccc(Cl)cc1)C1CCCCC1`, for which the growth in [1] is 88.1%; in test [2], 72.8%; in test [3] it was 84.5%; in test [4] it was 80.8%; in test [5], 40.3%; in test [6] it was 28%. Besides, the growth in test [7] was 30.5%; in [8], 89.3%; in [9], 68.5%; in test [10] it was -63.6% (active); in test [11], 71.7%; in test [12], 2.83% (active). In addition, the growth was 29.9% in test [13]; 19.9% in test [14]; 37.1% in test [15]; 67.9% in test [16]; 95.8% in test [17]; 66.4% in test [18]. Also, the growth in test [19] is 106%; in [20], 40.1%.
Take `COc1ccc(Nc2ncc(Br)c(NCCCNC(=O)c3cccs3)n2)cc1`: the growth in [1] is 39.2%; in [2], 33.1%; in [3] it was 56.5%; in test [4] it was 22.6%; in test [5] it was 25.1%; in test [6], 30%. Moreover, the growth in test [7] is 61.3%; in test [8] it was 42.9%; in [9] it was 34.3%; in test [10], 33.2%; in test [11] it was 35.6%; in test [12], 28%. For the same compound, the growth in test [13] is 55.4%; in [14], 31.2%; in [15] it was -26.7% (active); in [16], 13.2%; in [17], 52.4%; in test [18], 14.8%. For the same compound, the growth in test [19] was 105%; in test [20] it was 50.2%.
Take `c1ccc(Cn2cc3c(c2)-c2oncc2CC3)cc1`: the growth in test [1] was 46.6%; in test [2], 53%; in [3], 60.4%; in test [4], 21.1%; in [5], 8.32% (active); in test [6] it was 65.4%. In addition, the growth was 21.3% in test [7]; 23.2% in test [8]; 37.1% in test [9]; 15.9% in [10]; 19.6% in [11]; 13.9% in test [12]. Moreover, the growth in test [13] is 86%; in test [14], 8.74% (active); in test [15], 0.371% (active); in [16], 37.2%; in test [17], 20.3%; in [18] it was -9.18% (active). Besides, the growth in test [19] was 82.8%; in [20], 19.9%.
With `COC(=O)/C=C1/SC(=Nc2cccc(OC)c2)N(CCc2c[nH]c3ccc(O)cc23)C1=O`, the growth was 76.1% in test [1]; 89.6% in [2]; 95.2% in [3]; 69.8% in test [4]; 61.3% in test [5]; 50.4% in [6]. Also, the growth in [7] is 54.3%; in test [8], 87.3%; in [9] it was 74.3%; in [10], 106%; in test [11] it was 33.1%; in test [12], 34.1%. The growth in test [13] was 79.5%; in test [14], 66.6%; in [15] it was 52.6%; in [16], 67%; in [17], 81.4%; in test [18] it was 72.4%. The values for the growth in test [19] and in test [20] were 57.7% and 51.3%, respectively.
`Clc1ccc2c(c1)C(c1c[nH]c3ccccc13)(c1c[nH]c3ccccc13)CCO2`: the growth in [1] was 93.5%; in [2] it was 79.7%; in test [3], 90.8%; in test [4], 46.4%; in [5], 85.3%; in test [6], 43.1%. Besides, the growth was -62.7% (active) in test [7]; 24.6% in test [8]; 80.8% in test [9]; 51.4% in test [10]; 88% in [11]; 73.1% in test [12]. Besides, the growth is 106% in test [13]; 55.5% in test [14]; 95.6% in [15]; 71.5% in test [16]; 70% in test [17]; 95.4% in [18]. Further, the growth in test [19] was 38.1%; in test [20], 69%.
